HP1b binding inh – HTS for Inhibitors of HP1-beta Chromodomain Interactions with Methylated Histone Tails | AlphaScreen HP1-beta / biotin-H3K9me3 peptide binding | Potency, µM (titrated, usually from 114 µM), for the others: at the top dose activity change, negative = inhibition, hits mostly inhibitors | AID 540317, 2011 | Chromobox protein homolog 1 (Homo sapiens), P83916 | actives 0.56% (n = 390,000); also: nearly all actives have a fitted effect of over 70% in size
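AlphaScreen: HP1-beta (50 nM) preformed 30 min with biotin-H3(1-18)K9me3 peptide (50 nM) in PBS pH 7.4, 0.01% Tween-20. Compound added for 30 min at RT, then streptavidin donor/nickel chelate acceptor beads (10 ug/mL) for 30 min.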
JMJD2A Tudor inh – qHTS Assay for Inhibitors of JMJD2A-Tudor Domain; Lysine-specific demethylase 4A (Homo sapiens), O75164; AlphaScreen JMJD2A-Tudor / H3K4me3 peptide binding; Potency, µM (highest dose often 114 µM), without a hit: top-dose activity change, negative = inhibition, usual class: inhibitors; actives 4.4% (n = 390,000); also: % is scaled to controls: 0 for no effect and ±100 for the full control effect; nearly all actives have a fitted effect of over 50% in size
L3MBTL1 inh – qHTS Assay for the Inhibitors of L3MBTL1. AlphaScreen L3MBTL1–H3K9me1 peptide binding. Potency, µM (top dose mostly 57.1 µM), inactives show at the highest dose activity, negative = inhibition, most hits filed as inhibitors. AID 485360, 2010. actives 0.66% (n = 230,000); also: % is scaled to controls: 0 for no effect and ±100 for the full control effect; nearly all actives have a fitted effect of over 60% in size
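AlphaScreen proximity signal between nickel-chelate acceptor and streptavidin donor beads (final 10 ug/mL) reports binding of 50 nM L3MBTL1 to 75 nM biotin-H3 K9me1 peptide; complex incubated with compounds 30 min at room temperature; cefsulodin titration as control.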
G9a inh – qHTS Assay for Inhibitors of Histone Lysine Methyltransferase G9a | G9a H3K9 monomethylation, AlphaScreen, 2 h | Histone-lysine N-methyltransferase EHMT2 (Homo sapiens), Q96KQ7 | actives 8.8% (n = 350,000) | Potency, µM (series often up to 102 µM), inactives show top-dose activity, negative = inhibition, most hits filed as inhibitors; also: % is scaled to controls: 0 for no effect and ±100 for the full control effect; nearly all actives have a fitted effect of over 75% in size
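Compounds were preincubated with 20 nM G9a for 15 min, after which biotinylated H3K9 peptide (500 nM) and SAM (20 uM) started a 2 h room-temperature reaction. Monomethylated product was quantified by antibody-based AlphaScreen chemiluminescence.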
BAZ2B block – qHTS Assay for Inhibitors of BAZ2B | AlphaScreen BAZ2B-H3K14Ac peptide displacement | actives 4.4% (n = 360,000) | AID 504333, 2011 | Potency, µM (series often up to 114 µM), without a hit: top-dose activity change, negative = inhibition, usual class: inhibitors | Bromodomain adjacent to zinc finger domain protein 2B (Homo sapiens), Q9UIF8; also: % is scaled to controls: 0 for no effect and ±100 for the full control effect; nearly all actives have a fitted effect of over 60% in size
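BAZ2B (50 nM) with biotin-H3(5-23)K14Ac peptide (50 nM) in PBS pH 7.4, 0.01% Tween-20, preformed 30 min, then compound 30 min at room temperature; top concentration 110uM. AlphaScreen streptavidin donor/nickel chelate acceptor beads (10 ug/mL final), 20 min dark, signal read.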
Sfp inh – qHTS Assay for Inhibitors of Bacillus subtilis Sfp phosphopantetheinyl transferase (PPTase) | AID 1490, 2009 | actives 3.5% (n = 310,000) | Potency, µM, without a hit: largest response in the series, negative = inhibition, most hits filed as inhibitors | Biochemical Sfp PPTase activity, qHTS | 4'-phosphopantetheinyl transferase ffp (Bacillus subtilis), Q9F4F7;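 also: the enzyme is Sfp with the accession as filed and its product quenches rhodamine fluorescence; 0% = enzyme reaction without inhibitor and -100% = no enzyme wells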
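Compounds were incubated with enzyme (final 15 nM) for 15 min at room temperature before substrate addition started the reaction. Fluorescence at 525 nm excitation, 598 nm emission was recorded immediately and after 30 minutes.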
Active calls of the source: *; ? = inconclusive; . = no result given; [ ] = another dose, or the depositor's remark. Shown are actives, neighbours in structure and some others; about 12% of the full set was active somewhere. Calls follow the shape of the dose curve; as a rule, active = well fitted curve in the direction sought with a large enough effect; inconclusive = small, poorly fitted or top-dose-only effect, or another doubt; inactive = no such curve, though single readings can be large; an effect the other way counts as inactive or inconclusive. Potency is read from the fitted curve at half-maximal effect.

SMILES	HP1b binding inh	JMJD2A Tudor inh	L3MBTL1 inh	G9a inh	BAZ2B block	Sfp inh
C/C(=N\O)C(=O)NCCN(C)C	-3%	7.9µM*	-1%	?	-9%	-2%
CCOc1cc(C(N)=O)cc(Cl)c1OCc1ccccc1	24%	-12%	4%	-7%[59 µM]	?	-9%
CCOc1ccc(NC(=S)N(CCc2c(C)[nH]c3ccc(C)cc23)Cc2ccncc2)cc1	-20%	25µM*	-11%	40µM*	35µM*	7%
C/C(=N\Nc1ncnc2sc(C)c(C)c12)c1ccccn1	9%[57 µM]	32µM*	.	25µM*	7.1µM*	12%
O=C(C(Cc1ccccc1)n1cccc1)N1CCN(Cc2ccccc2)CC1 (stereo not drawn)	1%	?	.	32µM*	50µM*	3%
COC(=O)c1ccc(CSc2nc3c([nH]c4ccccc43)c(=O)n2-c2cccc(OC)c2)o1	4%[57 µM]	-26%	.	-32%[59 µM]	-19%	.
N#Cc1ccccc1NC(=S)NC(=O)c1cccs1	-7%[57 µM]	-25%	.	11µM*	-13%	32µM*
COc1ccc(-c2c3c(=O)n(C)c(=O)n(C)c3cn2C2CCCCC2)cc1	?	?	.	?	50µM*	-23%
O=C1NC(=O)/C(=C/c2ccc3c(c2)OC(F)(F)O3)S1	.	.	.	55%[59 µM]	.	.
COc1cccc(-c2nnc(-c3ccc(C)o3)o2)c1	30%	-16%	-5%	13µM*	-4%	56µM*
CC1CC(C)CN(CCCSc2ccccc2)C1 (stereo not drawn)	?	28µM*	-15%	?	?	?
Cc1ccc(C(=O)NC(=S)Nc2c(C)ccc3nsnc23)cc1	3%	-26%	-11%	11µM*	-38%	35µM*
O=C(Nc1nc2cc3c(cc2s1)OCO3)c1ccco1	20%	7%	.	.	6%	-10%
CC(C)(C)c1ccc(C(=O)NCC(c2cccs2)S(=O)(=O)c2ccccc2)cc1 (stereo not drawn)	-1%	-12%	.	22%[59 µM]	-7%	.
O=C1Nc2ccc(C(F)(F)F)cc2N2CCCC12 (stereo not drawn)	.	.	.	11µM*	-2%	10%
O=C1C=CC(=O)N1CCCCCCN1C(=O)C=CC1=O	?	18µM*	-6%	1.6µM*	-25%	3.5µM*
O=C(C=Cc1ccccc1)Nc1ccccc1	14%	-11%	.	.	.	.
O=C(C1=C[C@@H]2[C@H]3C(=O)N(c4ccccc4)C(=O)[C@H]3[C@@H](C(=O)c3ccc(Cl)cc3)N2C=C1)c1ccccc1	.	.	-14%	11µM*	?	-9%
CCC(CC)C(=O)Nc1nnc(SCc2cc(=O)c3ccccc3[nH]2)s1	13%[57 µM]	-9%	.	12%[59 µM]	3%	.
CN(C)CCCN1C(=O)c2cccc3c(Br)ccc(c23)C1=O	21%	-19%	.	-47%[59 µM]	?	-18%
COc1ccc(S(=O)(=O)N2CCC(C(=O)NCc3ccc(C)cc3)CC2)cc1	14%[57 µM]	-1%	.	-11%	-12%	17%
c1ccc(CN2CCc3[nH]c4ccccc4c3C2)cc1	-10%	?	.	.	.	.
COC(=O)C1=C(C)Nc2ccc(C)cc2S1	?	79µM*	.	40µM*	40µM*	?
COc1ccc(NC(=O)C(OC(=O)CNC(=O)c2ccccc2)c2ccccc2)cc1Cl (stereo not drawn)	.	-23%	.	.	.	.
COc1cc(/C=C2\C(=N)N3N=CSC3=NC2=O)ccc1OS(=O)(=O)c1ccccc1[N+](=O)[O-]	-3%	-30%	.	.	-14%	-4%
SMILES	HP1b binding inh	JMJD2A Tudor inh	L3MBTL1 inh	G9a inh	BAZ2B block	Sfp inh
COc1ccc(S(=O)(=O)N/N=C(/C)c2ccncc2)cc1OC	45%	-17%	.	11µM*	-24%	-5%
C/C=C(\C)C(=O)N1CC2(CC(c3cccc(NC(=O)CC(c4ccccc4)c4ccccc4)c3)=NO2)C[C@H]1C(N)=O (stereo partly drawn)	.	.	.	14%[12.7 µM]	?	-5%
CN(C)CCNC(=O)C(=O)C1C(=O)Nc2ccccc21 (stereo not drawn)	.	.	6%	32µM*	-10%	12%
O=C1C2C(C(=O)N1/N=C/c1cc(Br)cc([N+](=O)[O-])c1O)C1C=CC2C12CC2 (stereo not drawn)	?	79µM*	-8%	?	?	16%
CCc1nc(Nc2ccc(N3CCN(C(C)=O)CC3)cc2)c2oc3ccccc3c2n1	0%	?	1%	?	50µM*	?
Nc1nc(Sc2ccc(C(F)(F)F)cn2)n[nH]1	25%	-11%	6%	?	1%	1%
CC(NCCCOc1cccc2ccccc12)c1ccccc1 (stereo not drawn)	?	22µM*	-2%	11µM*	?	-22%
Cc1cccc(C)c1OCc1n[nH]c(=S)n1-c1ccccc1	40%	?	-4%	2.5µM*	-21%	-21%
CCN1CCN(Cc2ccc(NC(=O)Nc3ccc(SC)cc3)cc2)CC1	-34%	?	-5%	?	?	0%
COc1ccc(CNC(=O)CNC(=O)c2ccc(Br)o2)cc1OC	21%	-5%	.	.	-1%	11%
CCN(C(=O)CSc1nnc(-c2cc(OC)c(OC)c(OC)c2)o1)c1ccccc1	16%	?	.	-45%[59 µM]	56µM*	.
COC(=O)c1c(NC(=O)CS(=O)(=O)c2ccc(C)cc2)sc2c1CCCCC2	-7%	-25%	.	-29%[59 µM]	-12%	.
[O-]C(=C(C(=S)Nc1cccc2ccccc12)[n+]1cccc(CO)c1)c1ccc(Cl)s1	-38%	-49%	.	.	.	.
COc1ccccc1C=NNC(=O)NN=Cc1ccccc1OC	23%	-30%	.	.	.	.
COC(=O)c1sc2nc(CN3CCN(c4cccc(C(F)(F)F)c4)CC3)[nH]c(=O)c2c1C	36%	-11%	6%	?	-8%	-8%
O=C(NC1CCN(C(=S)NCCc2ccccc2)CC1)C1CC1	70%	-5%	5%	10µM*	?	?
COc1cc(Cl)c(C)cc1Nc1nc2ccccc2nc1NS(=O)(=O)c1ccccc1	54%	-23%	.	-6%[59 µM]	-1%	.
C=CCc1cccc(OC)c1OCCOCCn1ccnc1	?	5µM*	-13%	?	35µM*	-75%
O=C(NCC(c1ccc2c(c1)OCO2)N1CCOCC1)C(=O)Nc1ccc(Cl)cc1 (stereo not drawn)	7%	-5%	.	12%[59 µM]	-5%	.
COc1ccc(CNC(=O)C2=CCN(S(=O)(=O)c3ccc(C)cc3)CC2)cc1	24%	-8%	.	45µM*	5%	?
CN(C)S(=O)(=O)c1cccc(NC(=S)Nc2cc(Cl)cc(Cl)c2)c1	-11%	-17%	.	?	1%	50µM*

Bioassay records deposited in PubChem by National Center for Advancing Translational Sciences (NCATS).
